Measurements taken from PubChem BioAssay (NCI).
Compounds without any hit were thinned out: in the full panel of roughly 83,000, 20% have a hit.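 Interpretation: 100, growth as untreated; towards 0, rising growth inhibition; 0, no net growth; 0 to -100, cell death. Compounds scoring below 10 were considered active.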 Unmarked numbers belong to inactive results. Active and inactive are the calls of the source.

Each molecule was assayed on LOX IMVI melanoma (assay: NCI-60 one-dose screen, 48 h (100 = growth as untreated, 0 = no growth, -100 = all killed)). Settings: 10 µM unless noted.
`Fc1ccc(Nc2nc3nonc3nc2Nc2ccc(F)cc2)cc1` was tested, and the growth was 2.74% (active). Work on `COc1cc(C2CC(c3ccc(Nc4nc(Nc5ccc(F)cc5)nc(Nc5ccc(Cl)cc5)n4)cc3)=NN2C(C)=O)cc(OC)c1OC` (centres undefined) yielded a growth of 82.8%. For `c1ccc2[nH]c(SSc3nc4ncncc4[nH]3)nc2c1`, the growth was 4.64% (active). Molecule `COc1cccc(CCC2CCCN(c3cc(C)nc(N)n3)C2)c1` (centres undefined) has a growth of 17%. In the case of `COc1cc(C2C=C(c3cccc(NC(C)=O)c3)Nc3ncnn32)cc(OC)c1OC` (centres undefined), the growth is reported as 42.1%. With `Cc1c(C(=O)O)nnn1-c1nccs1` the growth was 96.7%. `CC(C)c1ccc(C(=O)OC(=O)c2ccc(C(C)C)cc2)cc1` gave a growth of 91.5%. `c1ccc(-c2oc3ccccc3c2-c2ccccc2)cc1` gave a growth of 95.8%. With `C=CC(=O)Nc1cccc(C)c1Nc1cc(-c2cccnc2Cc2c(C)c(OC)cc(OC)c2C)ncn1` the growth was 13.9%. For `Clc1ccc2[nH]c3c(NCCCN4CCOCC4)ncnc3c2c1`, the growth was 64.5%. `CCCCCCCC/C=C\CCCCCCCC(=O)Oc1cccc2cccnc12` gave a growth of 79.8%. With `CCN(CC)CCCNC(=O)c1ccc(N)cc1O` the growth was 90.6%. `CC(C)n1nc(C#Cc2cccc(O)c2)c2c(N)ncnc21` was tested, and the growth was -92.4% (active). For `CSc1ccc(Cl)c(C(=O)Nc2sccc2C(N)=O)c1`, the growth was 100%. In the case of `COc1ccc(NC(=O)c2cccc(-c3cc(=O)c4c(O)c(OC)c(OC)cc4o3)c2)cc1`, the growth is reported as 79.7%. With `CC(C)OCCCNCC(=O)Nc1ccc(S(=O)(=O)c2ccc(NC(=O)CNCCCOC(C)C)cc2)cc1` the growth was 78.7%. In the case of `COc1cc(/C=C/C(=O)c2cccc(-n3cc(-c4ccccc4)[nH]c3=O)c2)cc(OC)c1OC`, the growth is reported as -85.2% (active). Molecule `C[C@@H]1C(=O)N(C[C@H](Cc2ccccc2)NC(=O)OCc2ccccc2)[C@]1(Cc1ccccc1)C(=O)OC(C)(C)C` has a growth of 73.3%. Molecule `Oc1ccccc1-c1nc2ccccn2c1NCCN1CCOCC1` has a growth of 94.4%. With `COc1ccc(/C(C)=C(\c2ccc(Cl)cc2)c2ccc(OCCCN(C)C)cc2)cc1F` the growth was -74.1% (active). `COc1cc2ccccc2cc1C(=O)NC(=S)Nc1ccc(-c2nc3ccccc3[nH]2)cc1` showed a growth of 60.5%. With `O=[N+]([O-])c1ccc2[nH]cc(-c3c4ccsc4cc4[nH]c5ccc([N+](=O)[O-])cc5c34)c2c1` the growth was 0.522% (active). Work on `CCOC(=O)c1nnn(C(Cc2ccccc2Cl)C(=O)OCC)c1C` (centres undefined) yielded a growth of 104%. `Cc1nc(Nc2ccccn2)sc1C(=O)/C=C/c1ccc(Br)cc1` gave a growth of 32.2%. `CN(C)c1ccc(/C=C/c2c(F)cccc2F)cc1` gave a growth of 88.1%. `N#Cc1c(-c2ccc(C(F)(F)F)cc2)cc(N2CC(O)C2)n2c1nc1ccccc12` was tested, and the growth was 53.2%. `O=C1c2ccccc2C(=O)c2cc(Cn3cc[n+](Cc4ccc5ccccc5c4)c3)ccc21` showed a growth of 94.9%. In the case of `O=C(CC12CC3CC(CC(C3)C1)C2)NCCOCCOCCOCCNC(=O)c1cc2c(o1)C(=O)c1ccccc1C2=O`, the growth is reported as -52.4% (active). In the case of `Oc1[nH]c2ccccc2c1/C=c1/cc2c(c(-c3ccc(F)cc3)n1)=Nc1ccccc1-2`, the growth is reported as -58.1% (active). With `N#Cc1c(N)nc2c(nnn2-c2cccc(C(F)(F)F)c2)c1N` the growth was 94.7%. Work on `CN(C)CN1CCN(c2ccc3nc(-c4ccc5nc(-c6ccc(C(F)(F)F)cc6)[nH]c5c4)[nH]c3c2)CC1` yielded a growth of 32.2%. `COC(=O)Nc1nc2ccc(C(=O)C3CC3)cc2[nH]1` was tested, and the growth was 34.7%. `CC1(C)N=C(N)N=C(N)N1c1ccc(Cl)c(Cl)c1` showed a growth of 18.8%. `O=C1NC(=S)S/C1=C\N1N=C(c2ccc(Cl)cc2)CC1c1ccc(F)cc1` (centres undefined) showed a growth of 80.6%. `Cc1nc(Nc2ccc(NC(=S)Nc3ccccc3)cc2)nc2nc(Nc3ccc(S(=O)(=O)O)cc3)[nH]c(=O)c12` showed a growth of 109%. `CCOc1cc(N)ccc1C(=O)NCCCN(CC)CC` gave a growth of 100%. Work on `NC(N)=N/N=C(/c1ccccc1)c1ccccc1F` yielded a growth of 46.3%. `CC(c1ccc(-n2cccn2)cc1)c1cnc(N2CCc3ccc(C(N)=O)cc3C2)s1` (centres undefined) showed a growth of 66.4%. In the case of `CC(/C=N/NC(=O)c1cc(-c2ccco2)[nH]n1)=C\c1ccccc1`, the growth is reported as 97.9%.
